Measurements as given in the supplement of paper PMC10849652.
About 8,800 targets were measured; listed, in parts, are those with a hit and a random draw of the rest. About 0.5% of all pairs of compound and target were hits.

Compound: NCC(=O)Nc1ccc(-n2nc(C(F)(F)F)cc2-c2ccc3c(ccc4ccccc43)c2)cc1
Test: log2 fold change, soluble protein after heating vs DMSO (PISA); higher = thermal stabilisation; K562 lysate, 10 uM; active = over 0.2 and 3.5 SD of the protein, either way, in both replicates (recomputed)
In short: (§1)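 Dounce homogenisation of K562 pellets in PBS pH 7.4 with 1 mM MgCl2 produced a crude extract, used at 1 mg/mL protein. Exposure to 10 μM compound lasted 30 min, and aliquots were then heated for 3 min across 48°C-58°C, pooled and brought to 0.5% NP-40 at 4°C. The supernatant after 21,000xg for 90 min was quantified by TMTpro 16plex LC-MS/MS with channel sums equalised. Duplicate values are given as log-two fold change in thermal stability relative to solvent controls.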

Sequence of UniProt Q6P3W2 (Q6P3W2 whole entry, looked up): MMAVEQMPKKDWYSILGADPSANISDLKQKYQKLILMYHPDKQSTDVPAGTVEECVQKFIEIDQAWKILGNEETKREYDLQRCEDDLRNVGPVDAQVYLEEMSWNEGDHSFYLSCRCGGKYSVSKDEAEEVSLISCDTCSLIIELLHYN
Sequence of UniProt P51790 (P51790 whole entry, looked up): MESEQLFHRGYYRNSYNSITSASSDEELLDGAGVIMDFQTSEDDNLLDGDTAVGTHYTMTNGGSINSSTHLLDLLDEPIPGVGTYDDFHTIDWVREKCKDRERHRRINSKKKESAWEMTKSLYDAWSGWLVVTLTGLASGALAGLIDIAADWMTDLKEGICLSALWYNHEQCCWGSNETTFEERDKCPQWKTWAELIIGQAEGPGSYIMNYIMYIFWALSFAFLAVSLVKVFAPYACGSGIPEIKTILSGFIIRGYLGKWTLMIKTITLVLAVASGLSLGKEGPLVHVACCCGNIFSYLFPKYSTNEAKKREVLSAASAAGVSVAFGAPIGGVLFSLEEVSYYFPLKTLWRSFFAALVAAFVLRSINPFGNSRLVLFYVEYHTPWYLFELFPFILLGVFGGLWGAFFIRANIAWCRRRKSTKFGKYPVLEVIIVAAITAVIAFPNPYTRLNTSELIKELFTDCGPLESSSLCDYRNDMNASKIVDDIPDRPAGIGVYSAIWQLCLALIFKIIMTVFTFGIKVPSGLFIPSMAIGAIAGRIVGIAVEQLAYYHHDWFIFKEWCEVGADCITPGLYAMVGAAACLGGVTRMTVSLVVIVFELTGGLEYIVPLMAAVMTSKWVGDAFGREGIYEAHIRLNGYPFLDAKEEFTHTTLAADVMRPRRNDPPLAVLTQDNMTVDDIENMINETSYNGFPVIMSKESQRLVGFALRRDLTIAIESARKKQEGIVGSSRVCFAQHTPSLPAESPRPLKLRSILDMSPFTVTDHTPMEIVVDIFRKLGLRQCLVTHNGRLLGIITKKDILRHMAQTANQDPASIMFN
Sequence of UniProt Q7L7V1 (Q7L7V1 whole entry, looked up): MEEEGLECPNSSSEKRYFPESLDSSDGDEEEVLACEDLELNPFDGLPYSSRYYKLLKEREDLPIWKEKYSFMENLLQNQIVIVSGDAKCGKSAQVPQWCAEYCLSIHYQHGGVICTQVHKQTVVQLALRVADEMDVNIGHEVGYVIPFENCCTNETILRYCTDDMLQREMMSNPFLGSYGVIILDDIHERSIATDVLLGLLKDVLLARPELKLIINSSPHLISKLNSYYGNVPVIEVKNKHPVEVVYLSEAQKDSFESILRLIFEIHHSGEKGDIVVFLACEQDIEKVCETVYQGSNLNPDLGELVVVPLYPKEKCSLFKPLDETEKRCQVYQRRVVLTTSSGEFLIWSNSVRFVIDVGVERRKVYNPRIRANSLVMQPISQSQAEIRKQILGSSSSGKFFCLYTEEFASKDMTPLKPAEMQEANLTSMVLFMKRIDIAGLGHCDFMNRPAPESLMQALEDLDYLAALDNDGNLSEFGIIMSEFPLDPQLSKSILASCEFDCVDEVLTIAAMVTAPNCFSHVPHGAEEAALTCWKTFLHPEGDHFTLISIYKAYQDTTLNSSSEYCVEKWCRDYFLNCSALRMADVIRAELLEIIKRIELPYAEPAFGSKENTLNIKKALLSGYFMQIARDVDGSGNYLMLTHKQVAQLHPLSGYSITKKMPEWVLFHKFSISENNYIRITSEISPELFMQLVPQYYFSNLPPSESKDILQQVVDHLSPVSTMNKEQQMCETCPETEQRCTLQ
Sequence of UniProt Q5D0E6 (Q5D0E6 whole entry, looked up): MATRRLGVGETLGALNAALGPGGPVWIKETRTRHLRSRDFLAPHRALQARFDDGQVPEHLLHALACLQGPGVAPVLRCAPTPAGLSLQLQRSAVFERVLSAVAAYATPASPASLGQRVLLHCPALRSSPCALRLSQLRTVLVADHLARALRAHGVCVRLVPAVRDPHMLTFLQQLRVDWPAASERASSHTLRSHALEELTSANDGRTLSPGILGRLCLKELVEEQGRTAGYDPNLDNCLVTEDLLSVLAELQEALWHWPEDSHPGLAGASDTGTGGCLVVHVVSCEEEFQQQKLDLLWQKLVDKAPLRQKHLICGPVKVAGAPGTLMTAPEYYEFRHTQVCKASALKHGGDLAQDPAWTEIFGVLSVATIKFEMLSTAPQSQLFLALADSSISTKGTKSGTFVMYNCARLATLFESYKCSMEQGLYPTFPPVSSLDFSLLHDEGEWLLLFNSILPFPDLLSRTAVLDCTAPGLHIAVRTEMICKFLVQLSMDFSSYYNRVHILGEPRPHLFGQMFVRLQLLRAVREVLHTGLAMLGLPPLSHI
Sequence of UniProt P61024 (P61024 whole entry, looked up): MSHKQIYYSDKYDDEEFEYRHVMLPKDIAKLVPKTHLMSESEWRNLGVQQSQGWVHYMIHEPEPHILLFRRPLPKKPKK
Sequence of UniProt Q9NQI0 (Q9NQI0 whole entry, looked up): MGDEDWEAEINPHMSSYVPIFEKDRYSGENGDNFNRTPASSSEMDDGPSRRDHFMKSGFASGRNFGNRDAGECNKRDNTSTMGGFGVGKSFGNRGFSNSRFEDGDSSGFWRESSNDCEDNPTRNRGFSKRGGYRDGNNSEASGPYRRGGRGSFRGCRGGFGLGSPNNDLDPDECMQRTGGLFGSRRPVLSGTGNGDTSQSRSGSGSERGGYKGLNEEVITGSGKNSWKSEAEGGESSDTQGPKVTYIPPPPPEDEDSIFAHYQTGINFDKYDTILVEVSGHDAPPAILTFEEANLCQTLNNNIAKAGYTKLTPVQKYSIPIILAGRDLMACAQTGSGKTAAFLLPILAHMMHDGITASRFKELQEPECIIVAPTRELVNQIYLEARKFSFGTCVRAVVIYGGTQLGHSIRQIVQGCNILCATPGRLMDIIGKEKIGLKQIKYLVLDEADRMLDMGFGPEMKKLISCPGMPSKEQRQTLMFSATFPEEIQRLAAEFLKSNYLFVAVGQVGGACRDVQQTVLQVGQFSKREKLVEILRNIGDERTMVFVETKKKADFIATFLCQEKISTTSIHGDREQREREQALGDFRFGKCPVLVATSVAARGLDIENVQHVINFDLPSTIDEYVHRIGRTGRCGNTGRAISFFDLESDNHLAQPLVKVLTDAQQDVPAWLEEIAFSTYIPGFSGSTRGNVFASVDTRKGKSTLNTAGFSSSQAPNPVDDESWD
Sequence of UniProt Q96EP1 (Q96EP1 whole entry, looked up): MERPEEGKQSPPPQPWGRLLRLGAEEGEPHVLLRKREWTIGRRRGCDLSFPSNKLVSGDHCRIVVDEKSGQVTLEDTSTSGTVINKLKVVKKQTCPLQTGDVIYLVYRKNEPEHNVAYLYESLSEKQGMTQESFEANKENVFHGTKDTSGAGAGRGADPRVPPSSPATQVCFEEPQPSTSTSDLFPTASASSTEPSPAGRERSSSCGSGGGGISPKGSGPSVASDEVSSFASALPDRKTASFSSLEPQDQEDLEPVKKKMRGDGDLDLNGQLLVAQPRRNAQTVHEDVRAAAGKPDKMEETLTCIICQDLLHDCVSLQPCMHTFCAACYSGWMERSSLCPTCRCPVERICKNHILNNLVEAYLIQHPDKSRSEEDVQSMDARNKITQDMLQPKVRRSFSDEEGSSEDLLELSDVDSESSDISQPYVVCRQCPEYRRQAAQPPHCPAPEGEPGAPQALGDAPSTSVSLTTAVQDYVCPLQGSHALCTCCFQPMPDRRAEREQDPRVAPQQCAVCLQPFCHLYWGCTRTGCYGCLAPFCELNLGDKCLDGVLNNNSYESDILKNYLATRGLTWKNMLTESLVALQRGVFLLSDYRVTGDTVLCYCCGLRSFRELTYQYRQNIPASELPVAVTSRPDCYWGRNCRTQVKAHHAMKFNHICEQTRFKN
Sequence of UniProt P51530 (P51530 whole entry, looked up): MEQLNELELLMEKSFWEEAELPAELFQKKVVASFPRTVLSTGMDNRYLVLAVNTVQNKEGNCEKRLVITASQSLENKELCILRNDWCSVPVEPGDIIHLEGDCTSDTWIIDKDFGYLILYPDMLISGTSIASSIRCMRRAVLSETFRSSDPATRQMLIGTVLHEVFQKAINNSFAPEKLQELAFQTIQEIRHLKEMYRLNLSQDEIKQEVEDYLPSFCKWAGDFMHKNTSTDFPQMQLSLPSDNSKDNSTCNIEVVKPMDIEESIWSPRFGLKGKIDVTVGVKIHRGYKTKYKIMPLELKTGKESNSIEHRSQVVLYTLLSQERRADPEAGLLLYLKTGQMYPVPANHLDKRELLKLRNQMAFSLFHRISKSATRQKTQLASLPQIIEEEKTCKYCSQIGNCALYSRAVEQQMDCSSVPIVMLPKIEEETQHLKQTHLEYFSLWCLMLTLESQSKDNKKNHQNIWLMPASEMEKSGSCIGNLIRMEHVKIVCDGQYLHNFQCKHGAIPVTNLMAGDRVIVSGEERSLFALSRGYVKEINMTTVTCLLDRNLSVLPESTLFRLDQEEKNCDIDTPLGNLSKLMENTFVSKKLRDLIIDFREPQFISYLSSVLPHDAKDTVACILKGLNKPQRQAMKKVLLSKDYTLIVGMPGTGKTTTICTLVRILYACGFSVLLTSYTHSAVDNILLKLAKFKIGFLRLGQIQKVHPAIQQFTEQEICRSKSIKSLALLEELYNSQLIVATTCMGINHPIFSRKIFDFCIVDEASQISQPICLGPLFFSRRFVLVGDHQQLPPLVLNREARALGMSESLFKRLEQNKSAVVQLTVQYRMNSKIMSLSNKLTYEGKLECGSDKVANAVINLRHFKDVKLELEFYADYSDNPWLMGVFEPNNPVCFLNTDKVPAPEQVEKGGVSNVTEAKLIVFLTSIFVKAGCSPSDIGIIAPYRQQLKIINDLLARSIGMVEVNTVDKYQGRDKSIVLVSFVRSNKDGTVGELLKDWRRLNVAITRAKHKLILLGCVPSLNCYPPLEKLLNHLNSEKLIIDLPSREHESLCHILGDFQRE
Sequence of UniProt O14810 (O14810 whole entry, looked up): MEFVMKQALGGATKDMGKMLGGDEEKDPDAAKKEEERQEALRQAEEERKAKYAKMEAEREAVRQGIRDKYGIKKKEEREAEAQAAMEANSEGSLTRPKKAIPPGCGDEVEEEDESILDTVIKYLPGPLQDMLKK
Sequence of UniProt Q8WXC6 (Q8WXC6 whole entry, looked up): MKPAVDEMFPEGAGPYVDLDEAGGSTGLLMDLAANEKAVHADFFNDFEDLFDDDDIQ

Target | log2 fold change
DARS (UniProt P14868) | 0.003 (inactive)
CLCN3 (UniProt P51790) | -0.165 (inactive)
CPLX1 (UniProt O14810) | 0 (inactive)
CNK3/IPCEF1 isoform 2 (UniProt G9CGD6) | -0.02 (inactive)
CXCL14 (UniProt O95715) | 0.24 (inactive)
CINP isoform 3 (UniProt Q9BW66) | 0.084 (inactive)
DNAJC24 (UniProt Q6P3W2) | -0.159 (inactive)
CHFR (UniProt Q96EP1) | -0.219 (inactive)
DNA2 (UniProt P51530) | -0.059 (inactive)
DHX32 (UniProt Q7L7V1) | -0.044 (inactive)
COG3 (UniProt Q96JB2) | 0.011 (inactive)
CLIP1, A0A3B3ITA2 | 0.136 (inactive)
DALRD3 (UniProt Q5D0E6) | -0.17 (inactive)
CKS1B (UniProt P61024) | -0.059 (inactive)
CSNK2A1 (UniProt P68400) | 0.15 (inactive)
CMIP (UniProt Q8IY22) | -0.101 (inactive)
DESI2 (UniProt Q9BSY9) | 0.155 (inactive)
CSNK1D (UniProt P48730) | 0.002 (inactive)
DDX4 (UniProt Q9NQI0) | 0.019 (inactive)
CLASP2 (UniProt O75122) | 0.052 (inactive)

Compound: O=C(CCCCCCC(=O)Nc1ccccc1)NO [vorinostat]
Test: as above
In short: as §1

Target | log2 fold change
DARS (UniProt P14868) | -0.327 (active)
CLCN3 (UniProt P51790) | -0.171 (inactive)
DONSON (UniProt Q9NYP3) | -0.401 (active)
CRLS1 (UniProt Q9UJA2) | -0.572 (active)
CNK3/IPCEF1 isoform 2 (UniProt G9CGD6) | -0.279 (inactive)
DNAJC24 (UniProt Q6P3W2) | 0.053 (inactive)
CHFR (UniProt Q96EP1) | -0.143 (inactive)
CNOT2 (UniProt F8VRS8) | -0.056 (inactive)
CYP4V2 (UniProt Q6ZWL3) | 0.055 (inactive)
DNA2 (UniProt P51530) | -0.448 (active)
DHX32 (UniProt Q7L7V1) | -0.351 (inactive)
COG3 (UniProt Q96JB2) | -0.314 (active)
DALRD3 (UniProt Q5D0E6) | -0.895 (active)
DHRS13 (UniProt Q6UX07) | 1.11 (active)
CKS1B (UniProt P61024) | 0.115 (inactive)
COL6A3 (UniProt P12111) | 0.273 (inactive)
CSNK2A1 (UniProt P68400) | 0.057 (inactive)
DNM2 isoform 4 (UniProt P50570) | -0.826 (active)
CSAD isoform 3 (UniProt Q9Y600) | 0.031 (inactive)
CMIP (UniProt Q8IY22) | -0.541 (active)
DDX4 (UniProt Q9NQI0) | -0.213 (inactive)
CLIP1 isoform 2 (UniProt P30622) | 0.167 (inactive)
COPS9 (UniProt Q8WXC6) | 0.341 (inactive)
